13 compounds from PubChem BioAssay (NCI) can be followed below.

Among the test systems are NCI-H23 lung; NCI-H226 lung; NCI-H322M lung; HOP-62 NSCLC; NCI-H460 lung; HOP-92 NSCLC; NCI-H522 lung; A549/ATCC NSCLC; 786-0 renal; COLO 205 colon.
Experiment in all cases: NCI-60 one-dose screen, 48 h (100 = growth as untreated, 0 = no growth, -100 = all killed)
Settings in all cases: 10 µM unless noted

The panel holds about 83,000 compounds, 20% with a hit somewhere; the sample as a whole holds those more often.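 The test compound was applied at a single concentration to cells in 96-well plates for 48 hours, and percent growth was recorded.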 Unmarked numbers belong to inactive results. The source made the active and inactive calls. Rule for the calls: active = growth percent below 10; inactive = the rest.

As for `COc1cc(CCCO)c(OC)c(OC)c1OC`, the growth is 104% in the test on NCI-H23 lung; 102% in the test with NCI-H226 lung; 96.1% with NCI-H322M lung; 111% in the test on HOP-62 NSCLC; 108% in the test with NCI-H460 lung; 100% in the test on HOP-92 NSCLC. Further, the growth in the test with NCI-H522 lung is 106%; with A549/ATCC NSCLC, 102%; in the test on 786-0 renal, 103%; in the test on COLO 205 colon, 122%.

As for `CCN(CC)CCNC(=O)c1cn2ncnc(Oc3ccc(NC(=O)Nc4ccc(Cl)c(C(F)(F)F)c4)cc3)c2c1C`, the growth was -83.6% (active) with NCI-H23 lung; 6% (active) with NCI-H226 lung; 4.06% (active) in the test with NCI-H322M lung; -78.5% (active) in the test on HOP-62 NSCLC; -74.4% (active) with NCI-H460 lung; -39.1% (active) in the test on HOP-92 NSCLC. For the same compound, the growth was -63% (active) in the test with NCI-H522 lung, -85.2% (active) in the test on A549/ATCC NSCLC, -89.9% (active) with 786-0 renal and -73.4% (active) in the test with COLO 205 colon.

Consider `O=C(N/N=C/[C@H](O)[C@@H](O)[C@@H](O)[C@H](O)CO)c1ccc(NC(=O)c2cccnc2)cc1`, for which the growth in the test on NCI-H23 lung is 110%; with NCI-H226 lung it was 106%; with NCI-H322M lung, 103%; with HOP-62 NSCLC it was 113%; in the test on NCI-H460 lung, 108%; with HOP-92 NSCLC it was 111%. The growth in the test on NCI-H522 lung was 96.2%; with A549/ATCC NSCLC, 102%; in the test with 786-0 renal it was 113%; in the test on COLO 205 colon, 110%.

In the case of `NS(=O)(=O)c1ccc(-n2nc(C(=O)N/N=C\c3ccc(F)cc3)cc2-c2ccc(Br)cc2)cc1`, the growth with NCI-H23 lung is 83.9%; with NCI-H226 lung, 81.9%; in the test on NCI-H322M lung, 94.3%; with HOP-62 NSCLC, 65.3%; in the test on NCI-H460 lung it was 84.1%; in the test with HOP-92 NSCLC, 67.8%. Also, the growth with NCI-H522 lung is 54.2%; in the test on A549/ATCC NSCLC, 74.3%; with 786-0 renal, 106%; in the test on COLO 205 colon, 83.1%.

`O=C(N/N=C/c1ccc(Cl)cc1)c1ccc(C(F)(F)F)nc1Nc1cccc(C(F)(F)F)c1`: the growth was -36.7% (active) in the test with NCI-H23 lung; 21.2% in the test on NCI-H226 lung; 8.21% (active) in the test on NCI-H322M lung; 43.5% in the test with HOP-62 NSCLC; 6.99% (active) in the test on NCI-H460 lung; -0.43% (active) with HOP-92 NSCLC. In addition, the growth with NCI-H522 lung was 8.57% (active); with A549/ATCC NSCLC, 19.5%; in the test on 786-0 renal, 23.1%; in the test with COLO 205 colon, -12.6% (active).

For `O=C(COc1ccc(/C=C2\Cc3ccc(Cl)cc3C2=O)cc1)Nc1nc2ccccc2s1`, the growth is 95.5% in the test on NCI-H23 lung; 101% in the test on NCI-H226 lung; 134% in the test on NCI-H322M lung; 98.2% in the test with HOP-62 NSCLC; 103% in the test with NCI-H460 lung; 97% in the test on HOP-92 NSCLC. The growth with NCI-H522 lung is 96.7%; with A549/ATCC NSCLC it was 99.5%; in the test with 786-0 renal, 103%; with COLO 205 colon it was 116%.

Take `Cc1cccc2c(=O)c3c(sc12)c(NCc1ccccc1)nc1ccccc13`: the growth is 84.5% in the test on NCI-H23 lung; 76.3% with NCI-H226 lung; 89.9% in the test with NCI-H322M lung; 87.5% with HOP-62 NSCLC; 54.8% with NCI-H460 lung; 111% in the test with HOP-92 NSCLC. In addition, the growth with NCI-H522 lung is 81.6%; with A549/ATCC NSCLC, 92%; in the test with 786-0 renal it was 100%; with COLO 205 colon, 87.2%.

Take `CCOC(=O)c1[nH]c(C)c(C(=O)OCc2ccccc2C#N)c1C`: the growth is 69% with NCI-H23 lung; 100% in the test on NCI-H226 lung; 88.4% with NCI-H322M lung; 68.7% with HOP-62 NSCLC; 83.4% in the test on NCI-H460 lung; 47.4% in the test with HOP-92 NSCLC. The growth in the test with NCI-H522 lung was 51.8%; in the test on A549/ATCC NSCLC, 83.6%; with 786-0 renal, 61.2%; with COLO 205 colon it was 89.8%.

Regarding `COc1cc2cc(Oc3ccc(NC(=O)Nc4ccc(F)c(C(F)(F)F)c4)cc3)c(C)nc2cc1OCCN1CCOCC1`, the growth was 0.421% (active) in the test on NCI-H23 lung; 36.6% with NCI-H226 lung; 60.7% in the test on NCI-H322M lung; 24.4% in the test on HOP-62 NSCLC; 7.19% (active) in the test on NCI-H460 lung; -12.9% (active) in the test on HOP-92 NSCLC. Also, the growth in the test with NCI-H522 lung is 13.6%; in the test with A549/ATCC NSCLC, 12.7%; in the test on 786-0 renal, 35%; with COLO 205 colon, -6.62% (active).

As for `COc1ccc(CNC(=O)C(=O)[C@H](Cc2ccccc2)NC(=O)c2[nH]c3ccccc3c(=O)c2C)cc1`, the growth was 101% in the test with NCI-H23 lung; 103% in the test with NCI-H226 lung; 96.8% in the test with NCI-H322M lung; 102% in the test with HOP-62 NSCLC; 108% in the test on NCI-H460 lung; 117% with HOP-92 NSCLC. In addition, the growth was 96.4% with NCI-H522 lung, 95.6% in the test on A549/ATCC NSCLC, 102% with 786-0 renal and 113% in the test on COLO 205 colon.

For `NC1=C(c2nn[nH]n2)C(c2ccccc2Cl)c2ccc3ccccc3c2O1` (stereo not given), the growth in the test with NCI-H23 lung was 76.3%; in the test on NCI-H226 lung, 76.8%; in the test on NCI-H322M lung, 89.9%; with HOP-62 NSCLC, 66.5%; in the test on NCI-H460 lung it was 87.5%; with HOP-92 NSCLC it was 69.7%. Further, the growth in the test with NCI-H522 lung was 35.5%; in the test on A549/ATCC NSCLC, 83.3%; in the test on 786-0 renal, 82.7%; in the test on COLO 205 colon, 86.8%.

For the compound `O=c1[nH]c2c(ccc3cnccc32)c2c1CCC2`, the growth in the test with NCI-H23 lung was -64.6% (active); in the test with NCI-H226 lung it was -6.54% (active); in the test on NCI-H322M lung it was -11.7% (active); in the test on HOP-62 NSCLC, -3.9% (active); in the test on NCI-H460 lung it was -4.19% (active); with HOP-92 NSCLC, -17.1% (active). The growth was -33.6% (active) in the test on NCI-H522 lung, 14.9% in the test on A549/ATCC NSCLC, 12.6% in the test on 786-0 renal and -77.4% (active) with COLO 205 colon.

For the compound `COC(=O)C(Cc1ccccc1)NC(=O)NC(=O)NC(=O)CI` (stereo not given), the growth in the test on NCI-H23 lung is 63.2%; with NCI-H226 lung it was 82.9%; in the test with NCI-H322M lung it was 108%; in the test with HOP-62 NSCLC, 102%; in the test on NCI-H460 lung, 92.3%; in the test on HOP-92 NSCLC, -26% (active). The growth in the test on NCI-H522 lung is -82.1% (active); with A549/ATCC NSCLC, 99.8%; in the test with 786-0 renal, -3.88% (active); in the test on COLO 205 colon, 25.4%.
